Results filed as inconclusive are left out. Values without a mark were called inactive. Calls of active or inactive are those of the source. The call rests on the fitted dose curve; in most records, active means well fitted inhibition curve with a large enough effect; inconclusive means small, poorly fitted or top-dose-only effect; inactive means flat fitted curve, though single readings scatter.
These compounds were tested on CRL-7250 (assay: Cytotoxic Profiling of Annotated Libraries Using Quantitative High-Throughput Screening (AID 1296008; further: nearly all actives have a fitted effect of over 60% in size)). Conditions: Five cell lines viability, CellTiter-Glo ATP luminescence, 48-72 h; max response: stronger effect = lower value.
Outline: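 Cells exposed to compounds for 48 or 72 hr at 37 degrees Celsius. Viability read as ATP-coupled luminescence with CellTiter-Glo after 10 min at room temperature.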
For COC1C2=C(COC2=O)C2(C)CCCC(C)(CO)C2C1OC(=O)c1ccccc1 (stereo not given), the outcome was “inactive”.
Work on C=CC(C)(C)C1(CC2NC(=O)C3CCCN3C2=O)C(=O)Nc2cc3c(cc21)C=CC(C)(C)O3 (stereo not given) yielded a max response of -5.49%.
Compound CC1CCC2(C(=O)OC3OC(CO)C(O)C(O)C3O)CCC3(C(=O)O)C(=CCC4C5(C)CCC(OC6OC(C)C(O)C(O)C6O)C(C)(C)C5CCC43C)C2C1C (stereo not given) has a max response of 1.53%.
C=CC1C(O[C@@H]2O[C@H](CO)[C@@H](O)[C@H](O)[C@H]2O)OC=C(C(=O)OC)C1CC(=O)O (stereo not given in full) was tested, and the outcome was “inactive”.
Work on C=CC1C(O[C@@H]2O[C@H](CO)[C@@H](O)[C@H](O)[C@H]2O)OC=C(C(=O)OC)C1Cc1nccc2c1[nH]c1ccccc12 (stereo not given in full) yielded a max response of 3.98%.
Work on Nc1nc(CC(=O)Nc2ccc(CCNCC(O)c3ccccc3)cc2)cs1 (stereo not given) yielded a max response of 2.98%.
CC1CCC2C(C(=O)O)=CC3CC(C)(C)CC132 (stereo not given) gave a max response of 3.63%.
CC(C)(O)c1ccc2c(c1)C(=O)CC1[C@](C)(CO)CCC[C@]21C (stereo not given in full) was tested, and the max response was -1.72%.
COc1cc(C/C(=C/NC(C)=O)N(CC(=O)Cc2ccccc2)C(C)=O)cc2c1OCO2 was tested, and the max response was -6.34%.
CC1(O)CCC2C(C(=O)O)=COC(OC3OC(CO)C(O)C(O)C3OC(=O)/C=C/c3ccc(O)cc3)C21 (stereo not given) was tested, and the outcome was “inactive”.
CC1=CC(=O)C2C(C)(C)CCCC2(C)C12CCC1(COC(=O)C1)O2 (stereo not given) was tested, and the max response was -1.45%.
COc1cc(C)c(C(=O)O[C@H]2[C@@H](O)[C@H](n3ccc(=O)[nH]c3=O)O[C@@H]2CO)c(OC)c1 was tested, and the max response was -3.82%.
Compound CC/C=C/CC1=C(CCCCCCCC(=O)O)CCC1=O has a max response of 0.164%.
Compound C/C(=C\CCC(C)(O)c1ccc(C)cc1)C(=O)O (stereo not given) has a max response of -2.36%.
CN1C(=O)c2ccccc2-n2c(nc3ccccc3c2=O)[C@@]12O[C@H]2c1ccccc1 gave a max response of -8.37%.
Work on COc1cc(/C=C/C(=O)OC2[C@H](O)CC(O)(C(=O)O)C[C@H]2O)ccc1O (stereo not given in full) yielded a max response of 3.9%.
C[C@]12C=CC(=O)C=C1CC[C@@H]1[C@@H]2[C@@H](O)C[C@@]2(C)[C@H]1CC[C@]2(O)C(=O)COC(=O)CCC(=O)O gave a max response of 2.71%.
CN(NC(=O)CC(=O)NN(C)C(=S)c1ccccc1)C(=S)c1ccccc1 was tested, and the Potency was 66 nM (active).
For CCCCNC(=O)[C@@H]1Cc2ccccc2N1C(=O)[C@@H](N)CC, the max response was -0.785%.
Work on OC[C@H]1O[C@@H](Oc2cc(O)cc(-c3cc4ccc(O)cc4o3)c2)[C@H](O)[C@@H](O)[C@@H]1O yielded a max response of 0.0775%.
With CC(=O)N(O)CCCCCN1C(=O)CCC1=O the outcome was “inactive”.
O=C(/C=C/c1c(C(=O)O)[nH]c2cc(Cl)cc(Cl)c12)Nc1ccccc1 showed a max response of -11.7%.
CC1CCC2C(C)(C)C(O)CCC2(C)C12Cc1c(O)cc3c(c1O2)CN=C3N (stereo not given) gave a max response of -3.95%.
Compound COc1cc([C@H]2OC[C@@H]3[C@@H](c4ccc(O[C@@H]5O[C@H](CO)[C@@H](O)[C@H](O)[C@H]5O)c(OC)c4)OC[C@]23O)ccc1O has a max response of -6.95%.
C[C@H]1CN(C[C@H](Cc2ccccc2)C(=O)NCC(=O)O)CC[C@@]1(C)c1cccc(O)c1 gave a max response of -8.36%.
With CCOC(=O)N1CCC(NCCNC(=O)c2ccccc2C)CC1 the max response was 3.66%.
For COc1ccc(C2=CC(=O)OC2Cc2ccc(O)cc2)c(O)c1 (stereo not given), the outcome was “inactive”.
CC(NC(=O)CC(=O)O)c1nc2ccccc2c(=O)[nH]1 (stereo not given) was tested, and the max response was -1.93%.
For COc1c(C(CC(C)C)OC(C)=O)ccc(Oc2c(O)cc(C)cc2/C=C/C(C)=O)c1C(=O)O (stereo not given), the max response was -10.2%.
CN1CCC(c2c[nH]c3ccc(NC(=O)c4ccc(F)cc4)cc23)CC1 showed a max response of -9.85%.
With C=C[C@H]1[C@H](O[C@@H]2O[C@H](CO)[C@@H](O)[C@H](O)[C@H]2O)OC=C2C(=O)OCC[C@]21O the max response was 0.194%.
In the case of Cc1ccc(Sc2cncc3sc(C(N)=O)cc23)cc1, the outcome is reported as “inactive”.
For CCC/C=C/C(=O)O[C@H]1CC(C)(C)CC2[C@]13[C@H](O)O[C@@]21CCC2[C@@]4(C)CC[C@H](O[C@@H]5O[C@H](C(=O)O)[C@@H](O)[C@H](O[C@@H]6O[C@H](CO)[C@H](O)[C@H](O)[C@H]6O[C@@H]6O[C@@H](C)[C@H](O)[C@@H](O)[C@H]6O[C@@H]6OC[C@](O)(CO)[C@H]6O)[C@H]5O[C@@H]5O[C@H](CO)[C@H](O)[C@H](O)[C@H]5O)C(C)(C)C4CC[C@@]2(C)[C@]1(C)C[C@H]3OC(C)=O (stereo not given in full), the max response was -6.81%.
In the case of CC(=O)O[C@@]1(C)C[C@@H](O)[C@]2(O)C=CO[C@@H](O[C@@H]3O[C@H](CO)[C@@H](O)[C@H](O)[C@H]3O)[C@@H]21, the max response is reported as -0.355%.
Work on O=C(CCO[C@@H]1O[C@H](CO)[C@@H](O)[C@H](O)[C@H]1O)c1ccc(O)cc1 yielded a max response of 3.35%.
In the case of CCCC(N[C@@H](C)C(=O)N1[C@H](C(=O)O)C[C@@H]2CCCC[C@@H]21)C(=O)OCC (stereo not given in full), the outcome is reported as “inactive”.
With C/C(=C/CO)CC[C@@H]1[C@@]2(C)CCC[C@](C)(C(=O)O)C2CC[C@@]1(C)O (stereo not given in full) the max response was 2.67%.
For CC(=O)OC[C@@]12[C@H](O)C[C@@H](C)[C@]3(C[C@@H](c4ccoc4)OC3=O)[C@H]1C[C@H](O)C[C@]21CO1, the outcome was “inactive”.
Compound O=C(c1ccccn1)c1cnn2c(-c3ccncc3)ccnc12 has a max response of 3%.
Compound O=C(O)c1n[nH]c2c1C[C@H]1C[C@@H]21 has a max response of -0.338%.
On the % scale 0 is the no-effect control and ±100 the full control effect; potency means the concentration at half of the fitted maximal effect.
